KDM5B inh = Primary screen for KDM5B Histone Demethylases FDH-coupled qHTS. Lysine-specific demethylase 5B (Homo sapiens), Q9UGL1. KDM5B demethylase, FDH-coupled NADH fluorescence (FDH is formaldehyde dehydrogenase). Potency, µM (titrated, usually from 57.7 µM), most hits filed as inhibitors. 220,000 compounds, 2.6% hits. AID 1347165, 2019; active = well fitted inhibition curve with a large enough effect; note: 0% is about no effect; nearly all actives have a fitted effect of over 70% in size
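KDM5BΔAP (200 nM final) in 50 mM HEPES pH 7.5, 0.01% Tween-20 was preincubated 10 min at RT with compound over a concentration range. Substrate mix (H3K4me3 12.5 µM, α-KG 25 µM, Fe²⁺, ascorbate, NAD⁺, FDH) was added, and NADH fluorescence change over 30 min gave dose-response curves.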
Numbers without * were called inactive; i = inactive. This is one part of a sample in which hits are shown more often than they occur. Potency is the fitted concentration of half-maximal effect.

SMILES | KDM5B inh
O=C(CCC1CCN(C(=O)c2ccccc2)CC1)NCCCN1CCCC1=O | i
CC(C)CCN1CCc2c(n(Cc3cccnc3)n(CCc3ccccc3)c2=O)C1 | 32µM*
CC(=O)NC12CC3CC(C1)CC(C(=O)NCC1CC1)(C3)C2 | i
CCOc1cc(/C=N/NC(=O)C(=O)NCC2CCCO2)ccc1OCC(=O)N1CCOCC1 (stereo not given) | i
COc1cc2ncnc(N3CC4CCC(C3)N4CC(F)(F)F)c2cc1OC | i
CCN(CC)C(=O)CCC1CCN(c2cc(NC3CC3)ncn2)CC1 | i
O=C(N1CCCCC1)C1(c2ccc(Cl)cc2)CCOCC1 | i
Cc1cccc(N(C)C(=O)Cn2c(=O)n(-c3ccc(F)cc3)c(=O)c3c2cc(C)n3C)c1 | i
Cc1ccccc1S(=O)(=O)N1C[C@@H](Oc2cccnc2)C[C@H]1C(N)=O | i
Nc1cccn2nc(-c3ccccc3)nc12 | 28µM*
CNC(=O)NC(=O)C(C)Sc1ncc(-c2ccc(F)cc2)n1CC(C)C (stereo not given) | i
COc1ccc(-c2ccc3ncc(Nc4cccc(N[S+](C)(=O)[O-])c4)n3n2)cc1OC | i
CC(NC(=O)c1ccco1)c1nc(-c2ccccc2)no1 (stereo not given) | i
O=C1NC2(CCN([S+](=O)([O-])c3cccc(C(F)(F)F)c3)C2)COc2ccccc21 (stereo not given) | i
O=C1CC(c2ccccc2)N(Cc2ccncc2)CCCN(C(=O)NCCc2ccccc2)CCN1 (stereo not given) | i
Cc1c(C(=O)NCc2nnc3n2CCCCC3)oc2c(F)cccc12 | i
Cc1nc(COc2ccc(C(=O)Nc3ccccc3N3CCOCC3)cc2)cs1 | i
COc1ccc(CCc2nc3nccc(-c4ccc(OC)cc4F)n3n2)cc1 | 22µM*
CC(C)NC(=O)c1ccc(C(C)C)cc1 | i
COc1ccc(-c2ccc3ncn(-c4ccc(F)cc4F)c(=O)c3n2)cc1OC | 40µM*
CCc1ccc(NC(=O)CCCc2nnc3n(CC(C)C)c(=O)c4sccc4n23)cc1 | i
CC/C=C(/C)C(=O)N(C)Cc1ccsc1 | i
CC(=O)NCCc1ccc(S(=O)(=O)Nc2ccc3c(c2)OCCO3)cc1 | i
COC(=O)c1ccc(COC(=O)c2ccccc2Cl)cc1 | i
COc1ccc(-c2ccc3ncc(Nc4ccccc4OC)n3n2)cn1 | i
SMILES | KDM5B inh
Cc1cn2nc(C(=O)Nc3ccccc3)cc2c(N(C)Cc2ccccc2)n1 | 28µM*
COC(=O)[C@@H]1Cc2c([nH]c3ccccc23)[C@H]2C[C@@H](NCCN(C)C)C[C@@H](c3ccc(F)cc3)N21 | 25µM*
COc1ncccc1-c1cc(C(=O)NCc2c(C)cc(C)[nH]c2=O)c2c(c1)N(C)CCO2 | 35µM*
COc1ccc(Cl)cc1S(=O)(=O)N1CCCC(CO)(Cc2cccc(Cl)c2)C1 (stereo not given) | i
COc1ccc(NC(=O)c2cc3c(N(C)Cc4ccccc4)nc(C)cn3n2)cc1 | 32µM*
COc1cc2c(cc1OC)-c1c(c(C(=O)Nc3cccnc3)nn1-c1ccc(Cl)cc1)C2 | i
O=C(C1CCCCn2nnnc21)N1CCc2nc(-c3cccnc3)[nH]c2C1 (stereo not given) | i
CCOC(=O)C1(Cc2ccc(F)cc2)CCCN(C(=O)c2cc3nc(C)cc(C)n3n2)C1 (stereo not given) | 32µM*
Cc1nc(CN2CC3(CCN(C)C3)c3cc(C(=O)NCc4ccccc4)ccc32)cs1 (stereo not given) | 35µM*
COCC[C@]1(O)CCN(C(=O)Nc2ccc(F)c(C(F)(F)F)c2)C[C@H]1C | i
O=[S+]([O-])(c1ccc(Br)cc1)c1nnn2c1nc(NC1CCCC1)c1ccccc12 | i
CCOC(=O)c1c(C)[nH]c(C)c1S(=O)(=O)N1CCCC(C(=O)Nc2cc(C)ccc2C)C1 (stereo not given) | i
O=C(Nc1cccc(F)c1)C1CCN(c2nc3ccccc3nc2C(F)(F)F)CC1 | i
CCN1C(=O)CCC2(C(=O)Nc3ccc(C)c(F)c3)CCCC=C12 (stereo not given) | i
COc1ccc(OC)c(CNC(=O)c2noc(-c3ccc(C)cc3)n2)c1 | i
Fc1ccc2nc([C@H]3CCN(Cc4ccc(F)c(F)c4)C3)[nH]c2c1 | i
CC(C)NC(C(=O)O)C(C)C (stereo not given) | i
COCCN1CCCCCC(O)c2cc(C(=O)N3CCN(c4cccc(OC)c4)CC3)ccc21 (stereo not given) | i
CS(=O)(=O)CC[C@H](NC(=O)C1=C[C@@H](NC(=O)CCN)[C@@H](O)[C@H](O)C1)C(N)=O | 40µM*
CCN(C(=O)CC1COc2ccc(C(=O)N3CCOCC3)cc2N1C)C(C)C (stereo not given) | i
CN1CCOc2c(C(=O)NCC[S+](C)(=O)[O-])cc(-c3ccccc3)cc21 | 32µM*
O=C(Nc1ccc(-c2nnc3n2CCCC3)cc1)c1ccccc1 | i
Cc1cc(=O)n(CC(=O)N[C@@H]2CCOC[C@H]2Oc2ccccn2)nc1C | i
COc1cccc(-c2ccc(NC(=O)C3CCCN3C(=O)CNC(C)=O)cc2)c1 (stereo not given) | i
O=C(N[C@@H]1CSC[C@H]1O)c1ccccc1 | i
Cc1nn(CC(=O)NN)c(C)c1Br | i
